Data as given in PubChem BioAssay AID1508608 (The Scripps Research Institute Molecular Screening Center, 2020).
About 20 (0.9%) of roughly 2,300 compounds were called active.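 How the source made its calls: active means mean activation across replicates above 26.72%, the hit cutoff set for this confirmation screen; inactive means the rest.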 Only a selection was taken, and actives are over-represented in it overall.

target: G-protein coupled receptor 151 (Homo sapiens) (UniProt Q8TDV0); test: GPR151 agonism via beta-arrestin recruitment – cell-based, PathHunter beta-arrestin, luminescence, set 2, confirmation (AID 1508608); conditions: GPR151 PathHunter beta-arrestin cells, 90 min, at 11.2 µM, active compounds read high, 100% = signal from added EA reagent;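 further: 0% = plate median of compound wells and 100% = EA reagent high control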
Sequence (Q8TDV0 whole entry, looked up): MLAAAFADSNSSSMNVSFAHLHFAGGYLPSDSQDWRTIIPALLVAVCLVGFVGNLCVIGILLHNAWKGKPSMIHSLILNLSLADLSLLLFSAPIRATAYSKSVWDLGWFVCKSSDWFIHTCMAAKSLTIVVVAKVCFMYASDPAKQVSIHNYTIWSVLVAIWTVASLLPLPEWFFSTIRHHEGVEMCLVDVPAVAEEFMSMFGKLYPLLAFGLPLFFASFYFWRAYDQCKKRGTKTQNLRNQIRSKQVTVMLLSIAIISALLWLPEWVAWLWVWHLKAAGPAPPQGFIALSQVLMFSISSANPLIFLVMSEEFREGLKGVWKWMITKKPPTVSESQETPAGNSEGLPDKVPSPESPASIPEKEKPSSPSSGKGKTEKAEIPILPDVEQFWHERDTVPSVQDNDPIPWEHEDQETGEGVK

activation, active:
c1ccc(Oc2nc(NC3CC3)c3ncn(-c4ccsc4)c3n2)cc1 38.7%, COc1ccc(CCNc2ncnc3c2oc2ccccc23)cc1OC 44.3%, CCN(CC)S(=O)(=O)c1ccc(-c2csc(=Nc3ccccc3OC)n2CC)cc1 28.4%

activation, inactive:
CCOc1ccc(NC(=O)CN2CCN(CC(=O)Nc3ccc(N(C)C)cc3)CC2)cc1 -2.91%, Cc1sc2c(c1C)c(=O)n(CCc1ccccc1)c(=O)n2CC(N)=O -0.97%, O=C(Nc1nc(-c2ccc(I)cc2)cs1)c1ccc(Cl)s1 4.72%, Cc1ccccc1OCC(=O)Nc1ccc(N2C(=O)c3ccc([N+](=O)[O-])cc3C2=O)cc1 6.85%, Cc1ccc(-c2nc3ncccn3c2NC2CCCCC2)o1 -5.26%, Cc1nn(-c2ccccc2)c(Cl)c1/C=N\O 1.25%, COc1ccccc1OCC(=O)n1nc(C)cc1C -1.85%, O=C(NCCCN1CCOCC1)/C(=C/c1ccc(-c2cccc(C(F)(F)F)c2)o1)NC(=O)c1ccc(Cl)cc1 23.3%, CC(=O)c1c(C)[nH]c(C(=O)N2CCCC(C)C2)c1C (stereo unspecified) -1.56%, CC(C)c1ccc(/C=N\NC(=O)Cn2c(-c3nonc3N)nc3ccccc32)cc1 0.86%, CCOC(=O)c1cnc2ccc(OCC)cc2c1Nc1ccccc1OC 0.37%, CC(NC(=O)c1ccco1)c1nnc2n1CCN(Cc1cccc(F)c1)CC2 (stereo unspecified) 17.5%, O=C(O)c1ccc(Sc2ccc(Br)cc2)c([N+](=O)[O-])c1 -1.52%, O=C(Nc1ncc(C(O)(C(F)(F)F)C(F)(F)F)s1)c1ccccc1Cl -4.3%, CC1CC(C)CN(C(=O)c2ccc(NCc3cccs3)c(S(=O)(=O)Nc3cc(F)ccc3F)c2)C1 (stereo unspecified) 3.31%, CC(=O)NN1C(=O)c2ccc(Oc3ccc4c(c3)C(=O)N(NC(C)=O)C4=O)cc2C1=O 1.35%, Cc1cc2c(cc1S(=O)(=O)N1CCN(C3CCCCC3)CC1)OCC(=O)N2 -3.55%, CC(C)C[C@@H]1NC(=O)[C@H]2CN(Cc3cn(C)nc3-c3ccccc3)CCN2C1=O 3.84%, COC(=O)c1c(NC(=O)COc2cccc(C(F)(F)F)c2)sc2c1CCCC2 -0.94%, CC1=C(C(=O)OCC(C)C)C(c2ccc(Cl)cc2Cl)NC(=O)N1 (stereo unspecified) 1.8%, COc1ccc(-c2nc(Nc3ccc(C)c(Cl)c3)c3ccccc3n2)cc1OC 12.1%, O=C(NCC1CCC2(CCN(C(=O)Cc3cccc(F)c3)CC2)O1)c1ccccc1F (stereo unspecified) 0.36%, COc1ccc(C(=O)N(c2ccc(C)cc2)S(=O)(=O)c2ccc(C)cc2)cc1OC 6.29%, O=C1NC(=O)C(=Cc2ccc(-c3ccc(O)c([N+](=O)[O-])c3)o2)C(=O)N1 -2.55%, Cc1ccc(S(=O)(=O)c2cc3cc([N+](=O)[O-])ccc3oc2=O)cc1C -3.29%, CC1C(=O)Nc2ccc(S(=O)(=O)Nc3ccc(F)c(Cl)c3)cc2NC1=O (stereo unspecified) 4.91%, COC(=O)c1cc(Nc2ncnc3c2cnn3-c2ccc(Cl)cc2)cc(C(=O)OC)c1 5.3%, CCc1ccc(C2=CC(c3ccc(OC)c(OC)c3)n3ncnc3N2)cc1 (stereo unspecified) 0.38%, CCC(=O)N1CCc2cc(S(=O)(=O)Nc3cccc(C)c3)ccc21 -1.7%, CCOc1cc(OCC)cc(C(=O)Nc2ccc(Br)cn2)c1 8.34%, CCC(C)NC(=O)c1ccc(-n2c(=S)[nH]c3ccccc3c2=O)cc1 (stereo unspecified) 7.03%, CCCOc1ccc(C2C3=C(CC(C)(C)CC3=O)N(CC(=O)O)C3=C2C(=O)CC(C)(C)C3)cc1OCC 4.15%, CCCOC(=O)CSC1=C(C#N)C(c2ccco2)C(C(=O)Nc2ccc(Cl)cc2)=C(C)N1 (stereo unspecified) -4.25%, CCC(C)NC(=O)CSc1nnc(-c2ccc(C)cc2)c(-c2ccc(C)cc2)n1 (stereo unspecified) 6.79%, N/C(=N\OC(=O)CCCN1C(=O)c2ccccc2C1=O)c1ccccn1 10.3%, COc1ccc(/C=N/NC(=O)COc2c(OC)cc([N+](=O)[O-])cc2[N+](=O)[O-])c(O)c1 -9.14%, NC(=O)C1CCN(S(=O)(=O)c2ccc3c(c2)OCC(=O)N3)CC1 -1.83%, CC(=O)Cc1nsc(Nc2ccc(C)c(Cl)c2)n1 3.54%, CCOC(=O)C1=NN=C2C(=O)N(c3ccccc3)C(=O)C12 (stereo unspecified) 0.79%, Cc1cccc(-c2nc3ccccc3c(=O)n2Cc2ccccc2C)c1 1.61%, Cc1ccc(S(=O)(=O)N(CC(=O)N2CCOCC2)CC(=O)N2CCOCC2)cc1 7.51%, CCOc1ccc(/C=N/NC(=O)c2ccccc2OC(C)C)cc1O -4.49%, CCCc1c(C)nc2c(C(=O)NCc3ccc(F)cc3)c[nH]n2c1=O 4.27%, CCn1c(=S)sc2c(=O)[nH]c(C)nc21 -7.13%, COc1ccc(C)cc1NC(=O)c1sc2ncn(CC(=O)Nc3ccc(C)c(Cl)c3)c(=O)c2c1C -0.16%, CCOc1ccc(C(=O)Nc2nc(-c3ccc(CC)cc3)cs2)cc1 4.71%, Cc1cccc(C2c3[nH]c4ccccc4c3CCN2C(=O)CCN2CCCCO2)n1 (stereo unspecified) 2.25%, O=C(c1ccccc1)c1cc2cc(Cl)ccc2oc1=O 1.99%, COc1cccc(CC(=O)NCC2CC(Cc3ccc(F)cc3)=NO2)c1 (stereo unspecified) -4.37%, COc1ccc(/C=C\C23N(Cc4ccccc4)C(=O)CN2c2ccccc2C3(C)C)cc1 (stereo unspecified) -0.33%, CCCCc1ccc(C2=N/C(=C\c3ccc(F)cc3)C(=O)N2c2ccc(Cl)cc2C)cc1 -6.96%, COc1ccc(/C=c2\sc3ncnn3c2=O)c(OC)c1 1.55%, COc1ccc(-c2nc(-c3ccc(NC(=O)c4ccc(Br)o4)cc3)no2)cc1OC 7.05%
